Assay results as given in the supplement of paper PMC6555819.

Each sequence was assayed on VDR:RXRa (NR concentration 270 nM, RXRa partner concentration 90 nM) (assay: PBM binding z-score (relative to random genomic background probes); higher = stronger binding; sequences stand for … in GC…GCGATTGACAGCGTAGAATGAAGG).
Method: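 Protein-binding microarray (Agilent 4x180K custom design, double-stranded 60-nt probes: 5' GC cap, 34-nt variable region, 24-nt constant primer region; full probe sequence given). Purified or IVT nuclear receptor:RXRα heterodimers (3:1 NR:RXRα, mostly 270:90 nM) or homodimers were incubated for 1 h in PBS with 2% milk and no ligand, then detected with Alexa488 antibodies. Fluorescence from o1-orientation probes (~5 replicates averaged) was converted to z-scores against 500 random hg19 background probes. Variable regions are seed direct-repeat (DR0–DR5) sites, all their single-nucleotide variants and half-site ablations.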
TCGAGCAGGTTAGTCGGGGCATTCAGCCAACATA was tested, and the PBM binding z-score was 2.09.
For TCATATAGGTAATACAGGTGAAAGTAGGCATCTA, the PBM binding z-score was 1.41.
In the case of CTCGAAAGGTCGTGCTCAGGTGAGTAAACCAAAC, the PBM binding z-score is reported as 2.99.
With ATCGAAAGGTCGACGAGGTAAGTATACACCGTTT the PBM binding z-score was 4.59.
TCATTTAGGTAAACAGGTGAAAGTCCGTAAGTTA gave a PBM binding z-score of 1.26.
GCGACTGGGGCATCAGCAGGTTATCATAACTTAA showed a PBM binding z-score of -0.0496.
In the case of CCTATTGGTTGACCATAAGGGCAACCGAAGCTCG, the PBM binding z-score is reported as -0.0561.
With AGTCAAAGTTCAGGACGTGGTAACGTAAAGCACG the PBM binding z-score was 2.12.
CCTACTGGGCTAAGGTCATTGATCAGTCAAAGCA was tested, and the PBM binding z-score was 3.39.
In the case of TGAACGAGGTTATAAGATCAGGGAACGTTGCAAA, the PBM binding z-score is reported as 0.923.
Sequence TTACCAAGGTGAGCTGATGTCGTTGATCCAACTC has a PBM binding z-score of -0.0183.
TCTCGTAGGACACGAAGGTCAGAGCTTTCCAGAG was tested, and the PBM binding z-score was 1.71.
For CCTAGTTGGTCAAGTTCACACACGCTATAGGTAC, the PBM binding z-score was 3.96.
CCGACTGGGGCAAAGGTTCCCATACTCAGTACGA gave a PBM binding z-score of -0.179.
Work on CCTCGGAGTACAACAGGAGGTCAGAGCTGCCAGA yielded a PBM binding z-score of 2.09.
TTTCAAAGTTCAAAGGTAACGTAAGTATCCACAC gave a PBM binding z-score of 5.06.
CCTCGGAGGACAGAAGGTCAGACCTGTCCGCTTT was tested, and the PBM binding z-score was 1.05.
For TCTATTTGGTCACGGAGGTCACACACGACGGGTA, the PBM binding z-score was 5.87.
Sequence GCATATAGGTAATACAAGGTGAACGTCCGATTGT has a PBM binding z-score of 0.043.
For ATCTCTAGGTAACAAATTCAGTGAAAGAGAGGAC, the PBM binding z-score was 0.375.
With CGAACGTGGGCATGAGTTGATAGCAAATGCCGAT the PBM binding z-score was -0.7.
ACTTCCGGGTCAACGAGGTTATAGCACGCGTATA gave a PBM binding z-score of 7.62.
For TCTATTAGTTGATTAGGTCAACCGAAACAGCGGA, the PBM binding z-score was 1.94.
CCTTACGGGTCACTAGGTTATAGCACGACGAGCG gave a PBM binding z-score of 3.38.
For GTACCAAGGCGAATAGGTCGTTGATGAGTAGGCG, the PBM binding z-score was -0.145.
GCTATTAGTTGAAGGGGCAACCGAATGATTCTCG gave a PBM binding z-score of -0.246.
In the case of GCTAGCAGGCCATTTGGGTGACTCAATGACGGGC, the PBM binding z-score is reported as -0.749.
Work on TCTCGGGGGACACGAAAGGTCAGAGCTCGACATC yielded a PBM binding z-score of 4.39.
For CATACAGGGTCAGCTAGACCAGAGTAGGGACGGC, the PBM binding z-score was 2.52.
For TCATATAGGGAAAGGTGAAAGTCGAACGATATGA, the PBM binding z-score was 0.965.
TCGAGTAGTTTAGTCGGGGCATTCAGCCAACATA was tested, and the PBM binding z-score was 0.157.
For GCAGACAGGTGAAACGCATGTAACTCAGGGTGGC, the PBM binding z-score was -0.601.
Work on CAAACTAGGTAACGAAAGGTCAAAGTCGAATGAC yielded a PBM binding z-score of 4.87.
Sequence CAAACTAGGTCATTGACAGGACAGTGAATAGTAA has a PBM binding z-score of 2.42.
In the case of ACTAGCAGGCTAAGTTTGGGTCACTCAAACAAAG, the PBM binding z-score is reported as 0.216.
Sequence TCTTGTAGATCAATAGAGGTTAAGAACGTGCGCT has a PBM binding z-score of 1.27.
CTACCAAGGTGACCAAGGTCGTTGATTACTATTC gave a PBM binding z-score of 5.32.
CCGAGTAGGTTCTGGGGCATTCAGGCAACGGTGA showed a PBM binding z-score of -0.552.
TCTAGTAGATCAAAGGTTAAGAAAGCCGAAGCCT gave a PBM binding z-score of 1.37.
Work on TCTTGTAGTTCAAAGGTTAAGAAAGCCGAAGCCT yielded a PBM binding z-score of 3.68.
